Compound in this experiment: Cc1cc(ccc1-c1ccccc1)C(=O)N1CCCN(CC1)C(=O)CCl [compound 10]
The experiment is described as follows: probe-labelled cysteine peptide fold change vs DMSO (competition) (log2 fold change); higher = less target engagement (more negative = stronger competition). The note with it: THP-1, incubation time: 4 h.

Of roughly 21,000 targets only a part is listed; those with the largest changes were picked by preference.
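Also: competitive profiling in live THP-1 cells: cysteine peptides tagged with an iodoacetamide desthiobiotin (IA-DTB) probe, intensity after compound treatment relative to DMSO-treated cells.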

Chain of UniProt Q86X55 (Q86X55 whole entry, looked up): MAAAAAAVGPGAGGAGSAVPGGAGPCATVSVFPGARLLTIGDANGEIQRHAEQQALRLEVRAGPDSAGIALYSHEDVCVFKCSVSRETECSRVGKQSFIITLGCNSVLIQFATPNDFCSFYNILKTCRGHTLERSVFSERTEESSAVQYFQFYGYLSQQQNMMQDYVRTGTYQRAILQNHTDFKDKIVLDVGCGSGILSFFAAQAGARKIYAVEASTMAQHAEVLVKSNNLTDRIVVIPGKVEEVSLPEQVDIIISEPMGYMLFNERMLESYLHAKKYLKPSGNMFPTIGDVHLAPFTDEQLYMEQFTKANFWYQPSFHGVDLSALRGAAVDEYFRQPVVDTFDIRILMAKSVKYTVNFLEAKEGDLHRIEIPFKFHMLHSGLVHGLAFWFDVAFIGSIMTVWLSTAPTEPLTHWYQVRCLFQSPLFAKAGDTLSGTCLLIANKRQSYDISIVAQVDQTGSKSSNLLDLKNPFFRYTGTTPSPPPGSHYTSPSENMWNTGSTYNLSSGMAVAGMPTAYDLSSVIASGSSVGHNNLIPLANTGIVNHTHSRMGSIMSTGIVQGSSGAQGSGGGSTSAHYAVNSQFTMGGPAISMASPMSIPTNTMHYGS
Chain of UniProt Q9BSF8 (Q9BSF8 whole entry, looked up): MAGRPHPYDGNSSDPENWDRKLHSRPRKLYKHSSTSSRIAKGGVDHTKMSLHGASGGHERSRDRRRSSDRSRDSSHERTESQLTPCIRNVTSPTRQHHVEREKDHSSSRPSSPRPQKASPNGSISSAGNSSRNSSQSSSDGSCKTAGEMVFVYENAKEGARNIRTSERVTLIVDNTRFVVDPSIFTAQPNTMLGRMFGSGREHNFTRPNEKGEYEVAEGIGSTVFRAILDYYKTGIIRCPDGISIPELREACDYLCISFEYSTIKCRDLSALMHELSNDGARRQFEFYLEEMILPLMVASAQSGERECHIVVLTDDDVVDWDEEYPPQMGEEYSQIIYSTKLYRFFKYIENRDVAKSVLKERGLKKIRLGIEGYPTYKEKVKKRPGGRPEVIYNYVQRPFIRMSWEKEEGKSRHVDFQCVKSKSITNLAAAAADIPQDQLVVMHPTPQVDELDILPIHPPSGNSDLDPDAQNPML
Chain of UniProt Q92879 (Q92879 whole entry, looked up): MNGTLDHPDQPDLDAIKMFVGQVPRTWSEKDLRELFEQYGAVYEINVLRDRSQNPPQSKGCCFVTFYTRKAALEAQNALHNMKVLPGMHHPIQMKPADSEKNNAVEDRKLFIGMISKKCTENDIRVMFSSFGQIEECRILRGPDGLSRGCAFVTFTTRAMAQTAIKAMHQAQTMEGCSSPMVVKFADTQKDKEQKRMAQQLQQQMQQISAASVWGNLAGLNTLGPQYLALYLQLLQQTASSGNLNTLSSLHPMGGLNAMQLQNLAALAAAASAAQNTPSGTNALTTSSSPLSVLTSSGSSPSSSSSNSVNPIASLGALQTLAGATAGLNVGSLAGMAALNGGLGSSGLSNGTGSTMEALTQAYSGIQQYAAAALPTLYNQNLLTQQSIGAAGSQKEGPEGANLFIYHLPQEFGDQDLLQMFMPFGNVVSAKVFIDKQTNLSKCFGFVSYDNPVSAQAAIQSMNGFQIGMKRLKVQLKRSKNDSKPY
Chain of UniProt P60953 (P60953 whole entry, looked up): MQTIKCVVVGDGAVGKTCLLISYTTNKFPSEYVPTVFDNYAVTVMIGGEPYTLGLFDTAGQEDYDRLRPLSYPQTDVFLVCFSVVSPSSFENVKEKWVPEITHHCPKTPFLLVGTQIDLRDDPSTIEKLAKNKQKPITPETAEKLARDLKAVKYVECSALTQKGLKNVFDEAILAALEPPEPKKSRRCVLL
Chain of UniProt O95319 (O95319 whole entry, looked up): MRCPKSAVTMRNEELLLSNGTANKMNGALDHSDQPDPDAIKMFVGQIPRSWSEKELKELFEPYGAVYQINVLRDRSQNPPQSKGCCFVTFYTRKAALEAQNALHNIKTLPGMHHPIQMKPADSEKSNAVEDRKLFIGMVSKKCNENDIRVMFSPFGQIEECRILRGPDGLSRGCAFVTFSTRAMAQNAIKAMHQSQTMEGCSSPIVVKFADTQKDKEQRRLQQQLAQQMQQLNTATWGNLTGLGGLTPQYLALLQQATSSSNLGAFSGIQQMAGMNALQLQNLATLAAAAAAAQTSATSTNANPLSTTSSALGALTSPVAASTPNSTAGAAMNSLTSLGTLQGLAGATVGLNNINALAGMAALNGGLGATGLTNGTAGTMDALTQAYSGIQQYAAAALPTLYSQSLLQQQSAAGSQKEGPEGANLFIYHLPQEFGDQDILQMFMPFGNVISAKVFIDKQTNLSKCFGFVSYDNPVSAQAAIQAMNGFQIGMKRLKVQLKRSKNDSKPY
Chain of UniProt O95696 (O95696 whole entry, looked up): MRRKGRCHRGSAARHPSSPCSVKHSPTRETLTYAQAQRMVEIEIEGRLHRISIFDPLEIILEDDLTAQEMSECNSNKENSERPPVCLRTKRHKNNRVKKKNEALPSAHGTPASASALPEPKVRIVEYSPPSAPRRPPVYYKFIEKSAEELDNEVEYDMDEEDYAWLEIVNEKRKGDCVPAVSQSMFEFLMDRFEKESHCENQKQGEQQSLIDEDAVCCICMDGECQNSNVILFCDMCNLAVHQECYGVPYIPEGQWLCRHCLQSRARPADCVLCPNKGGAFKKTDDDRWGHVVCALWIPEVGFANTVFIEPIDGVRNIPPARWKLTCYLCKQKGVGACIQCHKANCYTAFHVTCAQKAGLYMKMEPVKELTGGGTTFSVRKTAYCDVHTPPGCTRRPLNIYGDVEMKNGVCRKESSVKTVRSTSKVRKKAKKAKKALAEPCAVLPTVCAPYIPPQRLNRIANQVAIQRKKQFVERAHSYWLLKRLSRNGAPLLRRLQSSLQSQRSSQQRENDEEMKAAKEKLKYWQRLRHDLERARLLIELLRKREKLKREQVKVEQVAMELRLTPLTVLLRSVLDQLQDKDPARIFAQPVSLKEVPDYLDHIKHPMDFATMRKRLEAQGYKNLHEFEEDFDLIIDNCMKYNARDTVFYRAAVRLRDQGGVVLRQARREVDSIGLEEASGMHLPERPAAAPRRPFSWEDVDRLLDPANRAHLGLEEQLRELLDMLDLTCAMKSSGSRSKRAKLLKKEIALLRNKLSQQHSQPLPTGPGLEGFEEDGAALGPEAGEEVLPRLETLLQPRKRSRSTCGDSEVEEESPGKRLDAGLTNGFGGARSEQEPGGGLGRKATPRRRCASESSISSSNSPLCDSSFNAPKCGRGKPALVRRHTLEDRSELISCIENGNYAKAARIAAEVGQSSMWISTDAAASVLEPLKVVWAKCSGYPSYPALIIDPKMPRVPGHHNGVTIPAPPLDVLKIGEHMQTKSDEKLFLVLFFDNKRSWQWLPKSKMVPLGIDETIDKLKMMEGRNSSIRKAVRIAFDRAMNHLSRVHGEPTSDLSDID
Chain of UniProt P42575 (P42575 whole entry, looked up): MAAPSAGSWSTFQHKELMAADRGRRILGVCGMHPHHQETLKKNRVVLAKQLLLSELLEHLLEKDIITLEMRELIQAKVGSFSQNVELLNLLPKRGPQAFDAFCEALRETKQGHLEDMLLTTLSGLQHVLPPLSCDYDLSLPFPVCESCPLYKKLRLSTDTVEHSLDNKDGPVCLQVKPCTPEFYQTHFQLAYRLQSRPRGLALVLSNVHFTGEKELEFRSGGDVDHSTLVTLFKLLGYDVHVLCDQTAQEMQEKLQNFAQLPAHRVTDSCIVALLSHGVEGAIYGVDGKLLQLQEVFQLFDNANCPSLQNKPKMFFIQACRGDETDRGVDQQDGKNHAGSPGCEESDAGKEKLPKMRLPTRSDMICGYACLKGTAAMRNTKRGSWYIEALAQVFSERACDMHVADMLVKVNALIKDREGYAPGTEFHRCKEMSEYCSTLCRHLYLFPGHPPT
Chain of UniProt Q9UHD1 (Q9UHD1 whole entry, looked up): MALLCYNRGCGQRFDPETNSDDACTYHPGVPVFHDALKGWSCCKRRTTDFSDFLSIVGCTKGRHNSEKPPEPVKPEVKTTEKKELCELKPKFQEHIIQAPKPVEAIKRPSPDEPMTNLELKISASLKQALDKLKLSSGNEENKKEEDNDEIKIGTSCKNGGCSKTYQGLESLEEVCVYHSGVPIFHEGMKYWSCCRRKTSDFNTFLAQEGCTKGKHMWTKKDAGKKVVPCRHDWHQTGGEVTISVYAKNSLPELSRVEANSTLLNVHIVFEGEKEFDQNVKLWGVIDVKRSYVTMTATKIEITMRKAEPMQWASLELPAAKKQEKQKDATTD
Chain of UniProt Q8TDN6 (Q8TDN6 whole entry, looked up): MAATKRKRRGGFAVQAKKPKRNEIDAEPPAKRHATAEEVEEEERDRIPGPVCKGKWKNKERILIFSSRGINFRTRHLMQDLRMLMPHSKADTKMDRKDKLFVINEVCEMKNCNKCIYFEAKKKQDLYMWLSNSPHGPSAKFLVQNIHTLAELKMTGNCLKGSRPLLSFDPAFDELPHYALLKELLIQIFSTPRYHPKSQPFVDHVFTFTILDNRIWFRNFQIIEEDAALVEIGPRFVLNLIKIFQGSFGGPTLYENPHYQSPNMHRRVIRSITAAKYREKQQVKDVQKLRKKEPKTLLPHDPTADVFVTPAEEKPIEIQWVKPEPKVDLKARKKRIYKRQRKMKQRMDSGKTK
Chain of UniProt Q9HC52 (Q9HC52 whole entry, looked up): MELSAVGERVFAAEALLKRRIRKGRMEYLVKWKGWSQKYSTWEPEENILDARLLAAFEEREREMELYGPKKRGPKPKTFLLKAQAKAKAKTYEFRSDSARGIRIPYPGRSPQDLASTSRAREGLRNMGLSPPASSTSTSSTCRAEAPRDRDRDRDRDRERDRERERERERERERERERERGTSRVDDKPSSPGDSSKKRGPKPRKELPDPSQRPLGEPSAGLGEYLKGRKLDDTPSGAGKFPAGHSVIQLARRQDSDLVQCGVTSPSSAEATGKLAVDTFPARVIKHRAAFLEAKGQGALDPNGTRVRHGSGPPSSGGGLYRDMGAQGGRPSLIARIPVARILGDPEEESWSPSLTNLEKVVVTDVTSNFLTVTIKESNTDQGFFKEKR

As for “CEP170_Q5SW79_30_EMIFVGRDDCELMLQSR (UniProt Q5SW79)”, the “probe-labelled cysteine peptide fold change” value is, setting by setting: (10 µM) -0.075; (50 µM) 0.0343.
In the same order, the values of “CEPT1_Q9Y6K0_11+30_CGDSHPESPVGFGHMSTTGCVLNK (UniProt Q9Y6K0)” are -1.98 and -2.17.
On to “CFL1_P23528_39_AVLFCLSEDK (UniProt P23528)”, for which the “probe-labelled cysteine peptide fold change” value worked out at 0.0825 (10 µM) and 0.0485 (50 µM).
For “CASP2_P42575_30_ILGVCGMHPHHQETLKK (UniProt P42575)”, the “probe-labelled cysteine peptide fold change” value is, setting by setting: (10 µM) -0.432; (50 µM) -1.14.
In the same order, the values of “CBR1_P16152_226_ILLNACCPGWVR (UniProt P16152)” are -0.103 and -0.297.
As for “CELF1_Q92879_119_CTENDIR (UniProt Q92879)”, the “probe-labelled cysteine peptide fold change” value reads like this: (10 µM) 0.0497; (50 µM) 0.276.
Consider “BHLHE22_Q8NFJ8_156_GSVAESSGGEQSPDDDSDGRCELVLR (UniProt Q8NFJ8)”, for which the “probe-labelled cysteine peptide fold change” value was -0.393 (10 µM) and -0.217 (50 µM).
Regarding “CARD9_Q9H257_402_ADELQLQVFQCEAQLLAVEGR (UniProt Q9H257)”, the “probe-labelled cysteine peptide fold change” value reads like this: (10 µM) 0.18; (50 µM) 0.639.
In the same order, the values of “CEPT1_Q9Y6K0_30_CGDSHPESPVGFGHMSTTGCVLNK (UniProt Q9Y6K0)” are -2.38 and -2.51.
Taken in the same sequence, the figures for “CENPF_P49454_339_CRDELVR (UniProt P49454)” were 0.481 and 0.506.
In the same order, the values of “BTBD10_Q9BSF8_86_TESQLTPCIR (UniProt Q9BSF8)” are -0.608 and -1.07.
As for “CBR1_P16152_122_DVCTELLPLIK (UniProt P16152)”, the “probe-labelled cysteine peptide fold change” value (10 µM) was 0.109 and the “probe-labelled cysteine peptide fold change” value (50 µM) is 0.509.
In the same order, the values of “CARM1_Q86X55_438_AGDTLSGTCLLIANK (UniProt Q86X55)” are 0.0534 and 0.146.
In the same order, the values of “BRAP_Q7Z569_47_TTLASAVACLEGK (UniProt Q7Z569)” are -0.252 and -0.245.
In the case of “CAMK2B_Q13554_116_EYYSEADASHCIQQILEAVLHCHQMGVVHR (UniProt Q13554)”, the “probe-labelled cysteine peptide fold change” value was -0.0191 (10 µM) and 0.141 (50 µM).
“CELF2_O95319_174_GCAFVTFSTR (UniProt O95319)”: the “probe-labelled cysteine peptide fold change” value reads like this: (10 µM) 0.0275; (50 µM) 0.0429.
Taken in the same sequence, the figures for “BRD1_O95696_294_TDDDRWGHVVCALWIPEVGFANTVFIEPIDGVR (UniProt O95696)” were -0.0156 and 0.0676.
In the case of “CBX8_Q9HC52_142_NMGLSPPASSTSTSSTCR (UniProt Q9HC52)”, the “probe-labelled cysteine peptide fold change” value is, setting by setting: (10 µM) -0.187; (50 µM) -0.373.
Turning to “AVEN_Q9NQS1_169_EWDSEASCPK (UniProt Q9NQS1)”, the “probe-labelled cysteine peptide fold change” value by setting is: (10 µM) -0.857; (50 µM) -2.39.
Taken in the same sequence, the figures for “BRIX1_Q8TDN6_52_RHATAEEVEEEERDRIPGPVCK (UniProt Q8TDN6)” were -0.278 and -0.296.
“CEP192_Q8TEP8_1562_APVEVAPCADVVTR (UniProt Q8TEP8)”: the “probe-labelled cysteine peptide fold change” value (10 µM) was -0.611 and the “probe-labelled cysteine peptide fold change” value (50 µM) is -0.285.
Taken in the same sequence, the figures for “CHORDC1_Q9UHD1_59_RTTDFSDFLSIVGCTK (UniProt Q9UHD1)” were -0.167 and -0.292.
Taken in the same sequence, the figures for “CDC42_P60953_105_EKWVPEITHHCPK (UniProt P60953)” were -0.508 and -0.929.
